# Experimental data published in PubChem BioAssay (NCI).
# This is part of a sample that, as a whole, favours compounds with a hit. Of some 83,000 tested, about 20% had one in any assay.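 Step 1: grow cells in 96-well plates. Step 2: add test compound at a single concentration. Step 3: incubate 48 h. Step 4: record percent growth.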 Values without a mark were called inactive. The source made the active and inactive calls. The calls were made as follows: active = growth percent below 10; inactive = the rest.
# Test system: MDA-MB-468 breast
# Test: NCI-60 one-dose screen, 48 h (100 = growth as untreated, 0 = no growth, -100 = all killed)
# Details: 10 µM unless noted
row,Compound,growth
1,Cc1ccnc(NC(c2ccccc2)c2ccc3cccnc3c2O)c1 (centres undefined),24.9%
2,CCOC(=O)C1(C)CCCC1N (centres undefined),99.2%
3,C=CCN1C(=O)/C(=C/C(=O)OC)S/C1=N\NC(=O)c1cc2ccc1/C=C\c1ccc(cc1)/C=C\2,76.3%
4,CCn1c(SCc2ccc(C)cc2)nnc1-c1nn(-c2ccc(Cl)cc2Cl)c(-c2ccc(Cl)cc2)c1C,6.59% (active)
